{"source": "PubChem BioAssay AID488841", "about": "(Sanford-Burnham Center for Chemical Genomics, 2010)", "note": "In all, about 1,400 compounds went through this assay and about 380 (27%) were called active.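 The calls were made as follows: active = mean inhibition above 50% across duplicate retests at 10 µM; inactive = the rest.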 This is one part of the list.", "data": [{"assay": "inhibition of NALP1/ASC/caspase-1 reporter signal in yeast, confirmation, NALP1 inhibitor project, S. cerevisiae, luminescence, single concentration (AID 488841);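 also: plate controls were DMSO in galactose medium for no effect and cells in plain SD medium for full effect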", "conditions": "S. cerevisiae NALP1/ASC/Caspase-1 reporter, beta-gal luminescence; at 10 µM; hits give high values", "values": [{"smiles": "CCCCN(Cc1ccccc1)C1CCN(CCc2ccccc2)CC1", "inhibition": "55.1% (active)"}, {"smiles": "CC1(C)C[C@H]2C=C(C=O)[C@]3(C=O)C[C@]3(C)[C@H]2C1", "inhibition": "32.4% (inactive)"}, {"smiles": "Cc1cc2ccccn2c1C(C[N+](=O)[O-])c1c(F)cccc1Cl", "note": "(centres undefined)", "inhibition": "71% (active)"}, {"smiles": "CCCCCn1c(=O)c(C(=O)Nc2nc3ccccc3[nH]2)c(O)c2ccccc21", "inhibition": "23.1% (inactive)"}, {"smiles": "CCOc1cc(CNCCc2c[nH]c3ccccc23)cc(Cl)c1OCC", "inhibition": "48% (inactive)"}, {"smiles": "COc1cc(/C=C(/C)[N+](=O)[O-])ccc1OCc1ccccc1Cl", "inhibition": "73.4% (active)"}, {"smiles": "CC1CCCC(C)N1/N=C/c1c[nH]c2ccc(Br)cc12", "note": "(centres undefined)", "inhibition": "19.6% (inactive)"}, {"smiles": "Clc1ccc2nc3c(c(-c4ccccc4)c2c1)CNCC3", "inhibition": "46% (inactive)"}, {"smiles": "Fc1ccc(C(OCCN2CCCC2)c2ccc(Br)cc2)cc1", "note": "(centres undefined)", "inhibition": "49.5% (inactive)"}, {"smiles": "CN[C@H]1C[C@H]2O[C@@](C)([C@H]1OC)n1c3ccccc3c3c4c(c5c6ccccc6n2c5c31)C(=O)NC4", "inhibition": "99.7% (active)"}, {"smiles": "Cc1ccc(Cn2cc(C=O)c(-c3ccc(C)cc3)n2)cc1", "inhibition": "59.5% (active)"}, {"smiles": "CC(C)CCn1c(=O)c(C(=O)NCc2ccco2)c(O)c2ccccc21", "inhibition": "35% (inactive)"}, {"smiles": "c1ccc2sc(NC3=NCCN3)nc2c1", "inhibition": "99.8% (active)"}, {"smiles": "O=C(c1cc2c(s1)-c1ccccc1OC2)N1CCC2(CC1)OCCO2", "inhibition": "35.5% (inactive)"}, {"smiles": "O=C(c1ccccc1)C(CN1CCCC1)c1ccccc1", "note": "(centres undefined)", "inhibition": "27.6% (inactive)"}, {"smiles": "CCOCCN1CCN(c2nnc3n2-c2ccc(Cl)cc2C(c2ccccc2Cl)=NC3)CC1", "inhibition": "32.9% (inactive)"}, {"smiles": "CC(Cc1ccccc1)NC(=O)/C=C/c1ccc(Cl)cc1", "note": "(centres undefined)", "inhibition": "50% (active)"}, {"smiles": "Nc1c2c(nc3sc4c(c13)CCCC4)CCCCC2", "inhibition": "40.5% (inactive)"}, {"smiles": "Cc1cccc(N2C(=O)NC(=O)/C(=C/c3ccc([N+](=O)[O-])o3)C2=O)c1", "inhibition": "31.1% (inactive)"}, {"smiles": "CN1C2CCC1/C(=C/c1ccccn1)C(=O)/C2=C\\c1ccccn1", "inhibition": "98% (active)"}, {"smiles": "CNC(=O)Oc1ccc2ncccc2c1", "inhibition": "35.5% (inactive)"}, {"smiles": "Nc1c2c(nc3sc4c(c13)CCCCC4)CCCC2", "inhibition": "84.5% (active)"}, {"smiles": "CC(Cc1ccccc1Sc1ccccc1)N(C)C", "note": "(centres undefined)", "inhibition": "34.8% (inactive)"}, {"smiles": "Cc1ccc(/C=C2\\C(=O)NC(=O)N(CC3CCCO3)C2=O)s1", "note": "(centres undefined)", "inhibition": "36.6% (inactive)"}, {"smiles": "CSc1ncc(Cl)c(C(=O)O)n1", "note": "(tested in a mixture with another compound)", "inhibition": "21.1% (inactive)"}, {"smiles": "O=C1/C(=C/c2cccc([N+](=O)[O-])c2)N2CCC1CC2", "inhibition": "46.3% (inactive)"}, {"smiles": "Cc1ccc(S(=O)(=O)NC(CC(=O)N2CCC3(CC2)OCCO3)c2ccco2)cc1", "note": "(centres undefined)", "inhibition": "37.2% (inactive)"}, {"smiles": "Nc1cc(Cl)c2nonc2c1[N+](=O)[O-]", "inhibition": "62.5% (active)"}, {"smiles": "CC(C)NS(=O)(=O)c1ccc(OCC(=O)N2CCN(C)CC2)cc1", "inhibition": "4.2% (inactive)"}, {"smiles": "C[C@H]1C[C@@H](C)C(=O)[C@@H]([C@H](O)CC2CC(=O)NC(=O)C2)C1", "inhibition": "99.8% (active)"}, {"smiles": "COCCNCCOc1ccc(C(C)(C)c2ccccc2)cc1", "inhibition": "50.5% (active)"}, {"smiles": "COc1cc2c(cc1OC)CN(c1ccc([N+](=O)[O-])c(C(F)(F)F)c1)CC2", "inhibition": "45.4% (inactive)"}, {"smiles": "Cc1ccc(-c2nc(N3CCOCC3)s[n+]2-c2ccccc2)cc1", "inhibition": "40.2% (inactive)"}, {"smiles": "Nc1ccc(C2(c3ccc(N)cc3)CN3CCC2CC3)cc1", "inhibition": "25.7% (inactive)"}, {"smiles": "CN1/C(=C\\C=C\\C2=[N+](C)c3ccc4ccccc4c3C2(C)C)C(C)(C)c2ccccc21", "inhibition": "100% (active)"}, {"smiles": "Cc1ccc(C)c(NC(=S)NCCc2cnc[nH]2)c1", "inhibition": "23.7% (inactive)"}, {"smiles": "CN1CCN(c2ccc(N)c(N3CCN(C)CC3)c2)CC1", "inhibition": "33.6% (inactive)"}, {"smiles": "N#CCCn1cc(C(=O)NCc2ccccc2)c(-c2ccccc2)n1", "inhibition": "37.1% (inactive)"}, {"smiles": "O=C1/C(=C/c2cc3c(cc2Cl)OCO3)N2CCC1CC2", "inhibition": "47.5% (inactive)"}]}]}
